We go through 57 compounds from PubChem BioAssay AID588664 (The Scripps Research Institute Molecular Screening Center, 2011).

Screen size: about 360,000 compounds; about 1,400 (0.39%) were called active. The entries come from a sample that favours actives as a whole. Unmarked numbers belong to inactive results. Rule as the data show it: active = inhibition above about 5% (passing the limit was not always enough); inactive = the rest.

Chain of Tyrosine-protein kinase ABL1 (Homo sapiens) + Ras and Rab interactor 1 (Homo sapiens) (P00519 whole entry, looked up): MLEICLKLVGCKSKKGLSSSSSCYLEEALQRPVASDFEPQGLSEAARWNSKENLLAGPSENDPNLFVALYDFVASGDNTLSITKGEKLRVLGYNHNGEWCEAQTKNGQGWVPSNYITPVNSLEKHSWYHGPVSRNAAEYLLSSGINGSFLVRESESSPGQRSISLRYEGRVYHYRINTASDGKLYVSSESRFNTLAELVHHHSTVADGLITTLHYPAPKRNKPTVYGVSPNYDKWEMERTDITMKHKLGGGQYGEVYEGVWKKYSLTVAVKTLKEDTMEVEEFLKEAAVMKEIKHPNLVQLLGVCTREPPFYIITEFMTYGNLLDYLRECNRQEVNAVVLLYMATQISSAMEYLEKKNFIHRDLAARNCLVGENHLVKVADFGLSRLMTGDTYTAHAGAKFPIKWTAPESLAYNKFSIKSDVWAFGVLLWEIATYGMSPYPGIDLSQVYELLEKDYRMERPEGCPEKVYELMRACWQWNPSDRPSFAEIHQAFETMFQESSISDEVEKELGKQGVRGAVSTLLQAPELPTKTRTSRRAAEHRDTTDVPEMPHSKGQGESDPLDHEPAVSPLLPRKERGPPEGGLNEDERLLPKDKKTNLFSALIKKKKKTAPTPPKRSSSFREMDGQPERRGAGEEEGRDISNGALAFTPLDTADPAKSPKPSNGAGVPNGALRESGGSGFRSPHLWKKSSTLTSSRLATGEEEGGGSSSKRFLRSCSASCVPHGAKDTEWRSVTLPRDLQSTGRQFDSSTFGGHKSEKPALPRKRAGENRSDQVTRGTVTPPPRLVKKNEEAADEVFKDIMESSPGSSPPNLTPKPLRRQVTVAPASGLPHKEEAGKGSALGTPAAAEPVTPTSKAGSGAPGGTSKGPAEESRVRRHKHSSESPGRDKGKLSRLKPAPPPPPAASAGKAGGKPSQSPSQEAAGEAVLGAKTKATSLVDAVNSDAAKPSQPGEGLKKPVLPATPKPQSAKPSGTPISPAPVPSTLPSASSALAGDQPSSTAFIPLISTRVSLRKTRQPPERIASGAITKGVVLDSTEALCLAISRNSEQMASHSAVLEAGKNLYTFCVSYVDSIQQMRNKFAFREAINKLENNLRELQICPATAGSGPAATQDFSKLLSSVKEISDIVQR
Chain of Tyrosine-protein kinase ABL1 (Homo sapiens) + Ras and Rab interactor 1 (Homo sapiens) (Q13671 whole entry, looked up): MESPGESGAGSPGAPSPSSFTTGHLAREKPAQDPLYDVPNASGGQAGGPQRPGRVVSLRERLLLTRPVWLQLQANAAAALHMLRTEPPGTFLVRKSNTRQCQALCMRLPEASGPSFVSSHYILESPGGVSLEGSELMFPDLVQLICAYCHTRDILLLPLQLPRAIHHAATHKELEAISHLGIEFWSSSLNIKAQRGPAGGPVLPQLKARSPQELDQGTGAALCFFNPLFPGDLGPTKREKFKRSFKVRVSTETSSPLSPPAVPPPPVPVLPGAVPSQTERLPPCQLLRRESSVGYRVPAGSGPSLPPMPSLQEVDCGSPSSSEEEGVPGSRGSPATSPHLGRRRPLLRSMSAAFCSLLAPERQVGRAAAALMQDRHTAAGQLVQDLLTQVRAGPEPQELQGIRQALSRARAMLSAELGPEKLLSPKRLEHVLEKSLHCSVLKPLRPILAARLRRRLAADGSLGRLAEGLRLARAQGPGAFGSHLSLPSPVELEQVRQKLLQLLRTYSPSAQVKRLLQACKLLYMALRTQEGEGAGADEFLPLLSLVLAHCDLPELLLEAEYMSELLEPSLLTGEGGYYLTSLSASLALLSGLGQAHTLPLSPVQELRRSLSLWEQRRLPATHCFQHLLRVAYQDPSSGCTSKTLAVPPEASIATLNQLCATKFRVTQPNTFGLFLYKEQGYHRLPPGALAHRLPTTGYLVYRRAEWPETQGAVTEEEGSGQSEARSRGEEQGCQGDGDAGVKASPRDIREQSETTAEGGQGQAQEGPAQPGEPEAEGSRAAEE

The experiment has as its target Tyrosine-protein kinase ABL1 (Homo sapiens) + Ras and Rab interactor 1 (Homo sapiens) (UniProt P00519+Q13671). Description: disruptors of human Abl and Rin1 association – biochemical, TR-FRET, primary screen (AID 588664). The conditions noted are these: TR-FRET Rin1/Abl binding, at 7.35 µM, hits give high values. Background: Time-resolved FRET reads energy transfer from a long-lived donor to a nearby acceptor.
By inhibition is commonly meant the change of the read-out against control, counted positive when it falls. For `O=S1(=O)CC(N2CCN(c3ccccn3)CC2)CN1Cc1ccc(F)cc1` (configuration not stated), the inhibition was 1.04%.
As for `Cc1c(CC(=O)N2CCN(C(=O)C3COc4ccccc4O3)CC2)c(=O)oc2c(O)c(O)ccc12` (configuration not stated), the inhibition was 9.84% (active).
Regarding `Nc1ncnc2c1ncn2[C@@H]1O[C@H](CNS(=O)(=O)c2ccc(-c3ccno3)s2)[C@@H](O)[C@H]1O`, the inhibition is -1.25%.
Consider `CN(CC(=O)Nc1ccc(S(=O)(=O)N2CCCC2)cc1)Cc1ccc(Cl)c(Cl)c1`, for which the inhibition was -4.78%.
In the case of `O=C(CN1CCN(c2ccc(Cl)cc2)CC1)NCc1cccs1`, the inhibition was -1.08%.
As for `CC(CCO)Nc1nc2c([nH]1)c(=O)n(C)c(=O)n2C` (configuration not stated), the inhibition was 7.16% (active).
As for `CC(=O)Nc1ccc(CN2CCC(Oc3ccc(C(=O)N4CCCC4)cc3)CC2)cc1`, the inhibition was 7.35% (active).
As to `Cc1ccc(-n2c(SCC(=O)NCc3ccc4c(c3)OCO4)nnc2-c2cccnc2)c(C)c1`, the inhibition is 8.97% (active).
`O=c1c2c(nc3n1CCCCC3)sc1c(O)cccc12`: the inhibition is 12.3% (active).
Regarding `OCCNc1nc2ccccc2n1-c1ncnc2sc3c(c12)CCC3`, the inhibition was -1.62%.
In the case of `Cc1c(CCC(=O)O)c(=O)oc2c(C)c(OCc3ccccc3Cl)ccc12`, the inhibition is 1.81%.
In the case of `O=c1oc2ccccc2cc1-c1cn(-c2ccccc2)c(=S)[nH]1`, the inhibition is -2.16%.
On to `COc1ccc(-c2c(C)nn3c(N4CCC(C(=O)N5CCCCC5)CC4)cc(C)nc23)cc1OC`, for which the inhibition is -0.97%.
With `Cc1cccc(C)c1NC(=O)CNC(=O)c1ccc2c(c1)OCCO2`, the inhibition was 1.15%.
Regarding `CCN(CC)CCCNC(=O)c1cn(C)c2ccc(S(=O)(=O)N(C)C3CCCCC3)cc2c1=O`, the inhibition is 2.19%.
Consider `CCOc1cc(C(=S)N2CCOCC2)ccc1O`, for which the inhibition is -1.01%.
As to `COc1ccc(N2C(=O)C3CCCN3C2c2cc(OC)c(OC)cc2OC)cc1` (configuration not stated), the inhibition was -1.54%.
The figure for `CC(=O)NC(c1cccs1)c1cc(Br)c2cccnc2c1O` (configuration not stated) is 14.8% (active); for `CC1(C)C=Cc2c(ccc3c2OC[C@@H](c2ccc(O)cc2O)C3)O1` it is -2.38%; for `O=C(NC(c1ccc(Cl)cc1)c1cnccn1)C1CCN(Cc2ccc(Cl)cc2)CC1` (configuration not stated) it is -1.67%.
Consider `C=CCn1cc(C(=O)NCc2ccc(Cl)cc2)c(=O)c2cc(S(=O)(=O)N(CC)CC)ccc21`, for which the inhibition was 6.23% (active).
In the case of `COC(=O)CN1C(C)=Nc2ccc(Br)cc2C1c1ccccc1` (configuration not stated), the inhibition was 0.76%.
As to `CCOc1ccc(CNC(=O)C2CCCN(c3nnc(C)c4c(C)n(-c5ccccc5)nc34)C2)cc1` (configuration not stated), the inhibition is 20.2% (active).
With `Cn1nc([N+](=O)[O-])nc1Sc1ccc(C(C)(C)C)cc1`, the inhibition is -6.46%.
On to `COc1ccc(S(=O)(=O)N2CCCCC2)cc1NC(=O)COc1ccccc1`, for which the inhibition is 0.41%.
The figure for `CCOc1ccccc1NC(=O)COc1ccc(S(=O)(=O)N2CCCC2)cc1` is 2.38%; for `O=C(CCNC(=O)c1ccc([N+](=O)[O-])cc1)NC1CCCCC1` it is -2.29%; for `CC(NS(=O)(=O)c1ccc(OCC(=O)N2CCCC2)cc1)c1ccccc1` (configuration not stated) it is 1.07%.
With `C=CCn1c2ccccc2c2nnc(SC(CC)C(=O)Nc3nc(C)c(C(=O)OCC)s3)nc21` (configuration not stated), the inhibition was 2.82%.
Regarding `Cc1ccccc1CN1C[C@@H]2C[C@@H](c3ccc4nsnc4c3)N3CCC[C@@]23C1=O`, the inhibition is 8.18% (active).
On to `COc1ccccc1C(=O)N1CCNC(=O)C1CC(=O)Nc1ccc(Cl)cc1` (configuration not stated), for which the inhibition is 4.11%.
On to `N#C/C(=C\N1CCOCC1)S(=O)(=O)c1ccc(Cl)cc1`, for which the inhibition was 0.04%.
The same measure for `C=C(Br)Cn1c(CCCC)nc2ccccc21`: -1.26%; for `CCOC(=O)N1CCN(C(=O)c2cn(C)c3ccc(S(=O)(=O)N(CC)CC)cc3c2=O)CC1`: -0.08%; for `Oc1c(CN2CCN(c3ccc(F)cc3)CC2)cc(Cl)c2cccnc12`: 5.47% (active).
As to `CC(C)Cn1cnc2c1c(=O)n(CC(O)c1ccccc1)c(=O)n2CC(C)C` (configuration not stated), the inhibition was 2.26%.
`CCOc1ccc(N(CC)S(=O)(=O)c2cccc3nsnc23)cc1`: the inhibition is -2.8%.
As for `CC(=O)c1ccc(NC(=O)c2sc3nc4n(c(=O)c3c2C)CCCCC4)cc1`, the inhibition is 0.85%.
For `NC(=O)C1CCN(C(=O)c2cn(-c3ccccc3)nc2-c2cccnc2)CC1`, the inhibition is 2.02%.
The same measure for `COc1ccc2c(c1)c(=O)c(C(=O)c1ccc(Cl)cc1)cn2CC(=O)Nc1ccc(F)cc1`: -3.04%; for `Cc1cccc(C)c1NC(=O)CSc1nc2c([nH]1)c(=O)n(C)c(=O)n2C`: 0.29%.
In the case of `CNC1(c2nnnn2-c2c(C)cccc2C)CCOC(C)(C)C1` (configuration not stated), the inhibition is -2.89%.
Consider `CCc1ccc(CNC(=O)C2CCCN(c3nc4ccccc4o3)C2)cc1` (configuration not stated), for which the inhibition is 1.27%.
On to `Cc1ccccc1N1CCN(C(=O)c2cccnc2)CC1`, for which the inhibition is 1.88%.
Take `Cc1cc(C)c(C=NNc2nc3c([nH]2)c(=O)n(C)c(=O)n3C)c(C)c1`: the inhibition was 4.38%.
Take `Cc1cc(C)n(CCNCc2c(C(=O)N3C[C@@H](C)O[C@@H](C)C3)nc3ccc(Cl)cn23)n1`: the inhibition was 5.28%.
`CCOc1ccc(NC(=O)CC2NCCNC2=O)cc1` (configuration not stated): the inhibition is 0.97%.
As for `CCCn1c(N)c(C(=O)CSc2nnc(-c3cccnc3)n2-c2ccc(C)cc2C)c(=O)[nH]c1=O`, the inhibition was 12.2% (active).
Consider `CCOC(=O)C(CCOc1cccc(CC)c1)C(=O)OCC`, for which the inhibition is 0.47%.
Regarding `O=C(Nc1nn(Cc2ccccc2F)cc1Br)c1cccs1`, the inhibition was -1.24%.
Consider `Nc1nc2n(n1)C(c1ccco1)CC(c1ccc(Cl)c(Cl)c1)N2` (configuration not stated), for which the inhibition was 6.57% (active).
For the compound `CS(=O)(=O)N1CCN(C(=O)CSc2ccccc2)CC1`, the inhibition is 2.46%.
With `CCOc1ccc(S(=O)(=O)N2CCC(C(=O)OCc3ccc(OC)cc3)CC2)cc1`, the inhibition is 3.73%.
Turning to `O=C(C=CC(=O)Nc1ccc(F)cc1F)Nc1ccc(F)cc1F`, the inhibition is -1.65%.
With `CCOC(=O)N1CCN(C(=O)C2CCCN(c3ncnc4c3sc3cccc(F)c34)C2)CC1` (configuration not stated), the inhibition was 6.58% (active).
The figure for `CSc1ccc(/C=C/C(=O)NC23CC4CC(CC(C4)C2)C3)cc1` is -0.46%; for `CCOC(=O)COc1nc(C)cc(C(F)(F)F)c1C#N` it is 0.37%.
